rTrxR1 inhibitor – blocks rat thioredoxin reductase 1 | O89049 | Potency, µM (titrated, usually from 114 µM), most hits filed as inhibitors | AID 588453 | actives 1% (n = 390,000) | recombinant rTrxR1, NADPH fluorescence consumption, selenite substrate; note: nearly all actives have a fitted effect of over 65% in size
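Rat TrxR1 (90 nM in the dispensed reagent) was pre-reduced with 400 uM NADPH for 5 min at room temperature, then incubated with compound for 15 min. After 400 uM selenite was added, NADPH fluorescence (Ex 340/Em 450 nm) was followed for 8 min.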
GALK inhibitor – blocks human galactokinase activity; P51570; Purified GALK, Kinase-Glo residual ATP luminescence; Potency, µM (top dose mostly 57.5 µM), usual class: inhibitors; actives 0.007% (n = 270,000); AID 1868
Target sequence (P51570 whole entry, looked up): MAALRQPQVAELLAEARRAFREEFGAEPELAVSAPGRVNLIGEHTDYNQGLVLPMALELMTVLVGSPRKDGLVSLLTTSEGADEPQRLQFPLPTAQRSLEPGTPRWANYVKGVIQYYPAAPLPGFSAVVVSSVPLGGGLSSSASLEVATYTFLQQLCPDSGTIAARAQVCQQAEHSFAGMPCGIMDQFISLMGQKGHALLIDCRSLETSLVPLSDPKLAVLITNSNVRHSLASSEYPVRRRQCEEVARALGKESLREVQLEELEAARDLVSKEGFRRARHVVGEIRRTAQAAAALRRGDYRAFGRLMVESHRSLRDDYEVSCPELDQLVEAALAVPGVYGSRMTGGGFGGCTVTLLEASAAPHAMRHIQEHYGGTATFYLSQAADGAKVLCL
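Galactose (100 uM) and ATP (35 uM) were turned over by 5 nM GALK for 1 h at RT. Kinase-Glo Plus then converted the remaining ATP into a luminescent signal.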
Giardia killer – kills Giardia lamblia; Giardia lamblia trophozoite viability; actives 0.15% (n = 340,000); activity change, % at 7.66 µM, hits read low; in the data active = activity change below about -80%; inconclusive = between about -30% and that limit;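 note: parasites exposed to compound for two days anaerobically before the ATP read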
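ATP-content bioluminescence gauges trophozoite survival. Cells (100/well) receive compound and incubate anaerobically for 48 hrs at 37 deg C; detection reagent follows for 15-30 min at room temperature.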
Coupling enz – coupling enzyme interference in Giardia aldolase counter-screen | AID 2472 | coupling enzyme system counterscreen, AmpLite Red fluorescence | actives 0.67% (n = 290,000) | activity change, negative = inhibition, % at 58.2 µM, hits read low; in the data active = activity change below about -30%
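Activity here indicates interference with the coupling reaction, not aldolase inhibition. Compounds at 57.5 uM final met coupling enzymes for 10 min at RT; substrate and AmpLite Red detection followed, with a 525/598 nm fluorescence read after 20 min.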
PI4K2A inh – inhibitors of human PI4K2A | Q9BTU6 | purified PI4K2A, ADP-Glo luminescence, 1 h; active compounds read low | activity change, negative = inhibition, % at 76.9 µM | actives 0.13% (n = 420,000) | AID 1346378; in the data active = activity change below about -50%; inconclusive = mostly about -30% to -49%
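In this quantitative HTS, ADP production by PI4K2A was quantified luminescently after 1 h at ambient temperature; 100 microM adenosine served as plate-quality control.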
TrxR1 substrate – rat thioredoxin reductase 1 substrate activity; O89049; purified TrxR1 substrate turnover, NADPH consumption readout; Potency, µM (top dose mostly 114 µM); actives 0.01% (n = 390,000); note: nearly all actives have a fitted effect of over 50% in size
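Rat TrxR1, dispensed at 90 nM, was prereduced with 400 uM NADPH (final) for 5 min at ~22 deg C, then incubated with compound 15 min before 400 uM selenite. A first-read NADPH fluorescence drop versus no-compound background flagged substrates.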
A number is an active result; i = inactive; ? = inconclusive; nt = not tested or not shown; ! = not confirmed by another sample; [ ] = dose if it differs, or a comment. Rows were chosen to be rich in hits. Some 1.5% of all compounds tested hit in one or more screens of this group. Unless noted, calls come from the whole dose curve; as a rule, active = well fitted curve in the direction sought with a large enough effect; inconclusive = small, poorly fitted or top-dose-only effect, or another doubt; inactive = no such curve, though single readings can be large; an effect the other way counts as inactive or inconclusive.

SMILES | rTrxR1 inhibitor | GALK inhibitor | Giardia killer | Coupling enz | PI4K2A inh | TrxR1 substrate
c1ccc(CN2CCNCC2)cc1 | nt | nt | nt | nt | i | nt
COc1ccc(CN2CCNCC2)cc1 | 35µM | i | ? | i | i | i
CCOC(=O)c1c(NC(=O)c2c(N)n(CCCOC)c3nc4ccccc4nc23)sc2c1CCCC2 | i | i | i | nt | i | i
N#C/C(=C\c1ccc(O)cc1)C(=O)O (tested in a mixture with another compound) | i | nt | ? | nt | i | i
CC(=O)Nc1c2sscc-2n(C)c1=O | nt | nt | nt | i | nt | nt
COc1cc(/C=C/[N+](=O)[O-])ccc1O | 3.2µM | nt | i | i | i | i
N#C/C(=C\c1ccc(O)c(O)c1)C(N)=S | nt | nt | nt | -64 | nt | nt
CC[n+]1c(-c2ccccc2)c2cc(N)ccc2c2ccc(N)cc21 | i[11.4 µM] | nt | i | -44 | ? | i[11.4 µM]
c1ccc(N2CCCC3(CCNCC3)C2)nc1 | nt | nt | nt | i | nt | nt
Cn1c(O)c(/C=C2\C=c3ccccc3=NC2=O)c(=O)n(C)c1=O | 35µM | i | i | i | i | i
CCOC(=O)c1c(-n2c(C)cc(C=C3C(=O)NC(=S)NC3=O)c2C)sc2c1CCCC2 | 22µM | i | i | i | i | i
CC(C)OC(=O)c1c(N)n(CC2CCCO2)c2nc3ccccc3nc12 (stereo not drawn) | i | i | i | i | i | i
O=C1NC(=O)N(Cc2ccco2)C(=O)/C1=C/c1ccc(-c2cccc([N+](=O)[O-])c2)o1 | 40µM | i | i | i | ? | i
O=C(CN1CCOCC1)c1ccc(Br)cc1 | i | i | i | i | i | i
COc1ccc(NC(=O)CCn2cnc3onc(-c4ccc(F)cc4)c3c2=O)cc1OC | ? | nt | nt | nt | i | i
O=C1NC(=S)NC(=O)C1C/C=C/c1ccccc1 | 50µM | i | i | i | i | i
CC(C)[C@H]1C(=O)N2CCC[C@H]2[C@]2(O)O[C@](NC(=O)[C@@H]3C=C4c5cccc6[nH]cc(c56)C[C@H]4N(C)C3)(C(C)C)C(=O)N12 | ? | i | i | -46 | i | i
CCCCn1c(N)c(C(=O)OCCOC)c2nc3ccccc3nc21 | i | i | i | i | i | i
CCCNC(=O)c1c(N)n(CC2CCCO2)c2nc3ccccc3nc12 (stereo not drawn) | i | i | i | -51 | i | i
CCC1OC2(C)C(O)C(/C=C/C=C/C=C/c3oc(=O)cc(OC)c3C)OC1(C)C2OC(C)=O (stereo not drawn) | nt | nt | nt | i | nt | nt
CCCC(=O)NC(Oc1ccccc1Cl)C(Cl)(Cl)Cl (stereo not drawn) | 16µM | i | i | i | i | i
O=C(CN1CCOCC1)c1cccc2ccccc12 | 18µM | i | i | i | i | i
CN(C)c1ccc(/C=C2/C(=O)NC(=O)N(Cc3ccco3)C2=O)cc1 | 50µM | i | i | i | i | i
COc1ccc(NC(=O)CSc2oc(-c3cccs3)nc2S(=O)(=O)c2ccccc2)c(OC)c1 | ? | nt | nt | nt | i | i
COC(=O)[C@@]1(Cc2ccccc2)[C@H]2c3cc(C(=O)N(C)C)n(C)c3C[C@H]2CN1C(=O)c1ccccc1 | nt | nt | nt | i | nt | nt
SMILES | rTrxR1 inhibitor | GALK inhibitor | Giardia killer | Coupling enz | PI4K2A inh | TrxR1 substrate
Cc1ccc(N2C(=O)/C(=C/c3ccc(CN(CCC#N)S(C)(=O)=O)o3)C(=O)NC2=S)cc1 | 10µM | i | i | i | i | i
O=c1[nH]/c(=C\c2ccc(N(CCCl)CCCl)cc2)c(=O)[nH]/c1=C\c1ccc(N(CCCl)CCCl)cc1 | i | nt | nt | nt | nt | i
CCN(CC)c1ccc(/C=C2/C(=O)NC(=O)N(Cc3ccco3)C2=O)cc1 | 35µM | i | i | i | ? | i
Cc1cc(/C=C/c2ccnc3ccccc23)ccc1N(CCCl)CCCl | i | nt | nt | nt | nt | i
COc1ccc(N2C(=O)/C(=C/c3cccs3)C(=O)NC2=S)cc1 | 7.9µM | nt | i | i | i | i
C[N+](C)(C)CC1CCCc2ccccc2C1=O (stereo not drawn) | 71µM | nt | i | nt | i | i
CN1CCCCC1Cn1cc(C(=O)c2cc([N+](=O)[O-])ccc2I)c2ccccc21 (stereo not drawn) | nt | nt | nt | i | nt | nt
Cc1cc(/C=C/c2cccc3sc(C)[n+](CCCCI)c23)ccc1N(CCCl)CCCl | 16µM | nt | nt | nt | nt | i
COc1cccc(N2C(=O)/C(=C/c3ccc(C)o3)C(=O)NC2=S)c1 | 25µM | nt | i | i | i | i
CC(=O)NC1CCSC1=O (stereo not drawn) | nt | nt | nt | nt | i | nt
Cc1ccc(/C=C2\C(=O)NC(=S)N(c3ccc(F)cc3)C2=O)s1 | 10µM | i | i | i | i | i
CCC(=O)CCCCC[C@@H]1NC(=O)[C@H]2CCCCN2C(=O)[C@H]([C@@H](C)CC)NC(=O)[C@H](Cc2cn(OC)c3ccccc23)NC1=O | nt | nt | nt | i | nt | nt
NC(N)=Nc1ccc2[nH]c3c(c2c1)C[C@@]1(O)[C@H]2Cc4ccc(O)c5c4[C@@]1(CCN2CC1CC1)[C@H]3O5 | 27µM | nt | i | nt | i | i
CCCC(=O)NC(Oc1ccc(Cl)cc1Cl)C(Cl)(Cl)Cl (stereo not drawn) | i | i | i | i | i | i
O=C(O)COc1ccccc1 | i | nt | i | nt | i | i
CCOc1cccc(N2C(=O)/C(=C/c3ccco3)C(=O)NC2=S)c1 | ? | i | ? | i | i | i
CCN1C(=O)C(=C/C=C/c2ccco2)C(=O)N(CC)C1=S | 4.5µM | i | i | i | i | i
Cc1cc(O)c2c(c1)C(=O)C13C(=C2O)C(=O)[C@H]2[C@@H](O)[C@@H]1[C@H]1[C@H](O)[C@@H]3C(=O)C3=C(O)c4c(O)cc(C)cc4C(=O)C312 (stereo partly drawn) | ? | nt | i | nt | -75 | i
Cc1ccc(/C=C2\C(=O)NC(=S)N(c3ccccc3F)C2=O)s1 | 13µM | i | i | i | i | i
Cc1cc(/C=C2/C(=O)NC(=O)N(Cc3ccco3)C2=O)c(C)n1-c1ccccc1 | i | i | i | i | i | i
CCN(CC)c1ccc(/C=C2\C(=O)NC(=O)N(CC3CCCO3)C2=O)cc1 (stereo not drawn) | ? | i | i | i | i | i
CO/C=C(/C(=O)OC)c1ccccc1Oc1cc(Oc2ccccc2C#N)ncn1 | nt | nt | nt | nt | i | nt
CC(C)(C)NC[C@H](O)c1ccc(O)cc1Cl | nt | nt | nt | nt | i | nt
CC(C)OCCCNC(=O)c1c(N)n(CC2CCCO2)c2nc3ccccc3nc12 (stereo not drawn) | i | i | i | -47 | ? | i
O=C(Nc1cccc(Cl)c1)N1C[C@H]2C[C@@H](C1)c1cccc(=O)n1C2 | i | nt | i | i | i | i
CN(C)[C@@H]1C(=O)C(C(N)=O)=C(O)[C@@]2(O)C(=O)C3=C(O)c4c(O)cccc4[C@@](C)(O)[C@H]3[C@H](O)[C@@H]12 | 35µM! | i | i | i | -63! | i

Assay outcomes as filed in PubChem BioAssay.
